# Measured values published in ChEMBL document CHEMBL3988442, “University of Dundee, Small-Polar-MMV Screening Library” (2021).
# Assays:
# [1] = biological target: T1, Aspartate--tRNA(Asp/Asn) ligase (Mycobacterium tuberculosis (strain ATCC 25618 / H37Rv)) (UniProt P9WFW3); experiment: Assay for Asp RNA synthetase-1 from Mycobacterium tuberculosis; format: functional; parameters: scale not given: direction of the effect not stated beside the values; conditions: 30 µM; also: in the data most compounds retested in dose-response had high values
# T1 sequence (whole entry): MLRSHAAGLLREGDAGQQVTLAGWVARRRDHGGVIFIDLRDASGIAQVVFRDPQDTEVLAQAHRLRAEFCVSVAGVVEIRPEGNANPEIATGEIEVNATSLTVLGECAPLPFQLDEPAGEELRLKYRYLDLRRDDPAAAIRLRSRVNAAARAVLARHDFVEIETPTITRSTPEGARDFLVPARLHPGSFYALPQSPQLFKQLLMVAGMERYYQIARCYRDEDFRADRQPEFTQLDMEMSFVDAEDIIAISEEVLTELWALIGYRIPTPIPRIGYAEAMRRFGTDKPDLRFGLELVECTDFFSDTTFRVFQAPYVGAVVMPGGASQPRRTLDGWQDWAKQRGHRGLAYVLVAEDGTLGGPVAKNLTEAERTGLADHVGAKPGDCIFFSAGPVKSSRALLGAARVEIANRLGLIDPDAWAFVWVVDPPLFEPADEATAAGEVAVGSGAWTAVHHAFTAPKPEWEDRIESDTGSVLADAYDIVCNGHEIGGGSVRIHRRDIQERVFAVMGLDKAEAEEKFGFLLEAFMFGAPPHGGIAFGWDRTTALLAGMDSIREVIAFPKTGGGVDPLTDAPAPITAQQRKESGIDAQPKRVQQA
# [2] = biological target: Shiga toxin 2 (Escherichia coli O157:H7) (UniProt P09385+P09386); experiment: E. coli 0.157:H7 Shiga Toxin SOP - stx2 screening assay; format: functional; parameters: scale not given: direction of the effect not stated beside the values; conditions: 30 µM
SMILES,Percent Effect [1],Percent Effect [2]
CC(CNCc1ccc(Cl)c(Cl)c1)Oc1ccccn1 (centres undefined),-0.523%,-59.8%
FC1(F)CCN(Cc2cccnc2)CC12CCN(c1ccccn1)C2 (centres undefined),1.91%,4.74%
CC(=O)c1cn(CCC(=O)N[C@H](C(=O)O)C(C)C)c2ccccc12,-1.95%,-36.7%
Cc1ncc(CNC(=O)CCOc2ccccc2)c(C2CCCN2C)n1 (centres undefined),5.05%,-10.2%
CC(C)CN1C[C@H]2CCN(c3ncccn3)CC[C@H]2S1(=O)=O,2.71%,-33%
Cn1nc(C2CCN(C(=O)Cc3cccc(F)c3)CC2)c2cccnc21,-2.81%,-7.51%
COCC1CCN(C(=O)c2cccc(S(=O)(=O)NC3CCCC3)c2)C1 (centres undefined),-0.437%,-4.97%
Cc1ccc(C)c(NC(=O)Nc2c[nH]c(=O)[nH]c2=O)c1,-1.44%,2.86%
COCC1CC2(CCN(Cc3cnn(C)c3)CC2)CN1C(C)C (centres undefined),10.7%,-9.26%
COc1cccc2c1OCC(CNC(=O)CCCN1CCOCC1)C2 (centres undefined),4.84%,5.01%
COCC(=O)NCCn1ccc2c(OC)cccc21,-1.31%,-26.2%
CC(C)c1nnc2n1CCN(C(=O)c1ccc3cc[nH]c3c1)C2,-2.98%,3.97%
CC(C)(C)c1nc(CN2CCCC2CCc2ccccc2)no1 (centres undefined),2.52%,14.9%
Cc1cnn(CC2CCCN2C(=O)c2cn(-c3ccccc3)nc2C)c1 (centres undefined),4.47%,14.6%
COc1cccc(C2CC(=O)Nc3nc(N)sc32)c1OC (centres undefined),65.3%,-20%
Cc1[nH]ncc1C(=O)N1CCN(CC(O)C(C)(C)C)CC1 (centres undefined),0.878%,0.313%
CC(C)CCN1CCNC(=O)C1CC(=O)N1CCc2sccc2C1 (centres undefined),-3.89%,-7.76%
